We go through 18 compounds from PubChem BioAssay.

Assay [1] is described as follows: viability loss with induced miR-34 in A549 – imaging, A549 dox-inducible miR-34, nuclei and caspase counts, primary screen (AID 1347080). Note: test concentration not given here. The following applies: A549 miR-34 inducible, Hoechst nuclei count, 48 h.
Assay [2] can be described thus: MELAS cybrid and Rieske KO viability enhancers – cell-based, MELAS cybrids, Rieske KO mouse fibroblasts, CellTiter-Glo, primary screen (AID 1508586;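 active = mean z-score across replicates of 1.96 or higher in either the MELAS or the Rieske mutant cell line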;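 note: test concentration not given here; z relative to plate mean and SD of compound and empty wells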). To be noted: low glucose. For orientation: In ATP-based viability assays light output follows the ATP content of the culture.
A short description of assay [3]: galactose survival enhancers in mitochondrial complex I cybrids – cell-based, galactose medium, ATP luminescence, primary screen (AID 1645843;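 active = z-score of at least 1.8 in each of two replicates, scored against plate mean and spread of sample wells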;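 note: positive z means more ATP and so rescue of galactose-driven cybrid death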). To be noted: complex I mutant cybrid cells, 72 h, stronger effect = higher value.
The mark [4] stands for this setting: stronger effect = lower value, cell number ratio, induced over uninduced.
Where [5] appears, read: measured here: relative caspase fold change +Dox/-Dox.
Where [6] appears, read: measured here: total cells with miR-34 induction, stronger effect = lower value.
[7] abbreviates: measured here: total cells without miR-34 induction.
Where [8] appears, read: MELAS cybrid survival, CellTiter-Glo 48 h, stronger effect = higher value.
Setting [9] is: Rieske KO mouse fibroblast survival, CellTiter-Glo 72 h.

SMILES strings stand for the structures. Several values for one entry are separate records, joined by “and”; a condition that tells them apart may be missing. Equal entries are not always repeated. Activity calls are given as the source filed them.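 Rule for the calls, unless noted: active = compounds whose cell count with miR-34 switched on is under 0.7 times the count with it off; inactive = the rest.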

Regarding `O=C(NCCc1ccco1)c1cc(C2CC2)[nH]n1`, the fold change in assay [1] (setting [4]) is 0.916 (inactive); in assay [1] (setting [5]), 1.14. The cell count came out at 9380 in assay [1] (setting [6]) and 10200 in assay [1] (setting [7]). The z-score in assay [2] (setting [8]) is 0.356 (inactive); in assay [2] (setting [9]), 0.504; in assay [3] it was -0.495 (inactive).
As for `CCc1ccc(CNC(=O)Nc2nc(C)n(C(C)C)n2)nc1`, the fold change was 0.86 (inactive) in assay [1] (setting [4]) and 1.49 in assay [1] (setting [5]). The figures for the cell count in assay [1] (setting [6]) and in assay [1] (setting [7]) were 7770 and 9030, respectively. For the same compound, the z-score was 0.0188 (inactive) in assay [2] (setting [8]), 0.8 in assay [2] (setting [9]) and -0.525 (inactive) in assay [3].
For the compound `Cc1nc(C(=O)O)nn1-c1cc(Cl)cc(Cl)c1`, the fold change in assay [1] (setting [4]) is 0.931 (inactive); in assay [1] (setting [5]), 0.603. In addition, the figures for the cell count in assay [1] (setting [6]) and in assay [1] (setting [7]) were 8310 and 8930, respectively. In addition, the z-score in assay [2] (setting [8]) was -0.498 (inactive); in assay [2] (setting [9]) it was -0.479; in assay [3] it was 0.61 (inactive).
Take `CC(C)n1cc(-c2cc(C(=O)N(C)Cc3ccncc3)c3cc(F)ccc3n2)cn1`: the fold change in assay [1] (setting [4]) is 0.953 (inactive); in assay [1] (setting [5]), 1.49. In addition, the cell count in assay [1] (setting [6]) was determined as 7910; in assay [1] (setting [7]), 8290. Further, the values for the z-score in assay [2] (setting [8]), in assay [2] (setting [9]) and in assay [3] were -1.09 (inactive), 0.3 and -0.295 (inactive), respectively.
Regarding `CN1CCN(Cc2ccc(-c3nc(-c4cccnc4)cc(=O)[nH]3)cc2)CC1`, the fold change is 0.911 (inactive) in assay [1] (setting [4]) and 1.1 in assay [1] (setting [5]). Moreover, the cell count in assay [1] (setting [6]) amounted to 8750; in assay [1] (setting [7]), 9610. In addition, the z-score was -0.317 (inactive) in assay [2] (setting [8]), -0.261 in assay [2] (setting [9]) and -0.55 (inactive) in assay [3].
For the compound `Cc1cc(C(=O)Nc2ccc3c(c2)CC(=O)N3)c(C)o1`, the fold change in assay [1] (setting [4]) is 0.929 (inactive); in assay [1] (setting [5]) it was 1.42. Moreover, the cell count was determined as 9120 in assay [1] (setting [6]) and 9820 in assay [1] (setting [7]). The z-score in assay [2] (setting [8]) was -0.11 (inactive); in assay [2] (setting [9]), -0.503; in assay [3] it was -0.465 (inactive).
Regarding `O=C(O)c1sccc1S(=O)(=O)Nc1ccc(Cl)cc1`, the fold change in assay [1] (setting [4]) was 0.887 (inactive); in assay [1] (setting [5]), 0.469. For the same compound, the cell count in assay [1] (setting [6]) worked out at 8810; in assay [1] (setting [7]) it was 9930. The z-score was -0.651 (inactive) in assay [2] (setting [8]), -0.438 in assay [2] (setting [9]) and 0.48 (inactive) in assay [3].
For `c1ccc2c(c1)OCC(CNc1ncnc3nc[nH]c13)O2` (stereo unspecified), the fold change in assay [1] (setting [4]) is 0.786 (inactive); in assay [1] (setting [5]), 0.972. In addition, the cell count in assay [1] (setting [6]) came out at 6310; in assay [1] (setting [7]), 8020. For the same compound, the z-score in assay [2] (setting [8]) was -0.539 (inactive); in assay [2] (setting [9]), 0.778; in assay [3], -0.485 (inactive).
For the compound `NCCC(O)C(=O)NC1CC(N)C(OC2OC(CN)C(O)C(O)C2O)C(O)C1OC1OC(CO)C(O)C(N)C1O` (stereo unspecified), the figures for the fold change in assay [1] (setting [4]) and in assay [1] (setting [5]) were 0.888 (inactive) and 0.936, respectively. Moreover, the cell count is 8210 in assay [1] (setting [6]) and 9240 in assay [1] (setting [7]). The values for the z-score in assay [2] (setting [8]), in assay [2] (setting [9]) and in assay [3] were -1.15 (inactive), -0.0039 and 0.985 (inactive), respectively.
`COc1ccccc1Cn1ncc2[nH]c(-c3ccccc3OC)nc21`: the results for the fold change in assay [1] (setting [4]) and in assay [1] (setting [5]) were 0.835 (inactive) and 1.7, respectively. Also, the cell count in assay [1] (setting [6]) was found to be 7580; in assay [1] (setting [7]), 9090. For the same compound, the z-score is -0.341 (inactive) in assay [2] (setting [8]), -0.0244 in assay [2] (setting [9]) and 2.62 (active) in assay [3].
Turning to `CCc1nc(NC(=O)NC(c2ccccc2)c2ccccc2)nn1C`, the fold change was 0.893 (inactive) in assay [1] (setting [4]) and 1.04 in assay [1] (setting [5]). Further, the cell count in assay [1] (setting [6]) was 6610; in assay [1] (setting [7]), 7400. In addition, the results for the z-score in assay [2] (setting [8]), in assay [2] (setting [9]) and in assay [3] were -0.352 (inactive), -0.694 and 1.48 (inactive), respectively.
As to `O=C(Nc1c[nH]c2ccccc12)c1cc(-c2ccc(F)cc2)n[nH]1`, the fold change in assay [1] (setting [4]) is 0.84 (inactive); in assay [1] (setting [5]), 1.42. Moreover, the cell count in assay [1] (setting [6]) turned out to be 7140; in assay [1] (setting [7]), 8510. Further, the z-score in assay [2] (setting [8]) is -0.224 (inactive); in assay [2] (setting [9]) it was 0.73; in assay [3], -0.56 (inactive).
Turning to `CC1(C)OC2CO[C@@]3(COS(N)(=O)=O)OC(C)(C)OC3C2O1` (stereo partly specified), the fold change in assay [1] (setting [4]) was 0.947 (inactive) and 0.976 (inactive); in assay [1] (setting [5]), 1.9 and 0.922. In addition, the cell count was 9570 and 9420 in assay [1] (setting [6]); 10100 and 9650 in assay [1] (setting [7]). The z-score was 1.94 (inactive) in assay [2] (setting [8]), -0.659 in assay [2] (setting [9]) and 1.01 (inactive) in assay [3].
As for `CNCc1ccccc1-c1cccs1`, the fold change in assay [1] (setting [4]) was 0.861 (inactive); in assay [1] (setting [5]) it was 0.648. The cell count in assay [1] (setting [6]) was found to be 8130; in assay [1] (setting [7]) it was 9440. The z-score was -0.43 (inactive) in assay [2] (setting [8]), -0.443 in assay [2] (setting [9]) and 0.065 (inactive) in assay [3].
Turning to `CC(C)(C)C(=O)Nc1ccc2c(c1)CC(=O)N2`, the fold change was 0.817 (inactive) in assay [1] (setting [4]) and 1.77 in assay [1] (setting [5]). Besides, the cell count turned out to be 8370 in assay [1] (setting [6]) and 10200 in assay [1] (setting [7]). Besides, the results for the z-score in assay [2] (setting [8]), in assay [2] (setting [9]) and in assay [3] were 0.0898 (inactive), 0.0111 and -0.52 (inactive), respectively.
`CC(=O)Nc1cccc(-c2nn(CC(=O)Nc3cnn(C)n3)c3ccccc23)c1`: the results for the fold change in assay [1] (setting [4]) and in assay [1] (setting [5]) were 0.885 (inactive) and 1.89, respectively. Besides, the cell count in assay [1] (setting [6]) was 8450; in assay [1] (setting [7]) it was 9550. Moreover, the results for the z-score in assay [2] (setting [8]), in assay [2] (setting [9]) and in assay [3] were -0.345 (inactive), 0.241 and -0.43 (inactive), respectively.
`COc1ccc(F)c(-c2cccc(N)n2)c1`: the fold change is 0.864 (inactive) in assay [1] (setting [4]) and 1.37 in assay [1] (setting [5]). The figures for the cell count in assay [1] (setting [6]) and in assay [1] (setting [7]) were 8940 and 10300, respectively. For the same compound, the z-score was -0.0723 (inactive) in assay [2] (setting [8]), -0.237 in assay [2] (setting [9]) and -0.555 (inactive) in assay [3].
Turning to `CN1CC2c3ccccc3Oc3ccc(Cl)cc3C2C1` (stereo unspecified), the fold change in assay [1] (setting [4]) is 0.788 (inactive); in assay [1] (setting [5]), 0.355. Moreover, the cell count in assay [1] (setting [6]) was 4990; in assay [1] (setting [7]), 6330. In addition, the z-score in assay [2] (setting [8]) was 0.214 (inactive); in assay [2] (setting [9]) it was 0.0022; in assay [3], -2.21 (inactive).
